A number with no mark means an inactive call. Results filed as inconclusive are left out. A call without a number means that no potency is given here. Active and inactive are the calls of the source. Calls come from the whole dose curve; as a rule, active = well fitted curve in the direction sought with a large enough effect; inconclusive = small, poorly fitted or top-dose-only effect, or another doubt; inactive = no such curve, though single readings can be large; an effect the other way counts as inactive or inconclusive.
Legend:
[1] = target: Metallo-beta-lactamase type 2 (Klebsiella pneumoniae) (UniProt C7C422); assay: qHTS to identify inhibitors of the New Delhi Metallo-beta-lactamase (NDM): assay validation screen against the NCATS LOPAC Collection (AID 1794843);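 note: nitrocefin turnover by NDM-1 measured as 485 nm absorbance at plateau; series mostly up to about 38 µM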
Metallo-beta-lactamase type 2 (Klebsiella pneumoniae), sequence (C7C422 whole entry, looked up): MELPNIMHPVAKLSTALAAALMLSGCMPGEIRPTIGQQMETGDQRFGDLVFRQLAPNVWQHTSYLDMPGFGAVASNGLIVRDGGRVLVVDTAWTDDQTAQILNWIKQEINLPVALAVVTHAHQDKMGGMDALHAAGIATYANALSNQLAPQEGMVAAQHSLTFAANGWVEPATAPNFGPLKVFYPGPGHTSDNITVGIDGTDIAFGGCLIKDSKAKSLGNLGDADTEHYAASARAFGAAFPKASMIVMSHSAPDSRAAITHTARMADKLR
How it was run: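 Enzyme 2 nM final, 50 mM HEPES pH 7.0, 1 uM ZnSO4, 0.01% Tween20; cpds in DMSO, preincub w/ enzyme; + nitrocefin (50 uM stock); A485 at plateau; no-enzyme column as blank.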

[2] = target: Glutathione peroxidase 1 (Homo sapiens) (UniProt P07203); assay: Primary qHTS Assay for Inhibitors of Recombinant Selenoprotein Glutathione Peroxidase 1 (GPX1) (AID 1845191); note: nearly all actives have a fitted effect of over 65% in size; note: potency is the fitted concentration of half-maximal effect
Glutathione peroxidase 1 (Homo sapiens), sequence (P07203 whole entry, looked up): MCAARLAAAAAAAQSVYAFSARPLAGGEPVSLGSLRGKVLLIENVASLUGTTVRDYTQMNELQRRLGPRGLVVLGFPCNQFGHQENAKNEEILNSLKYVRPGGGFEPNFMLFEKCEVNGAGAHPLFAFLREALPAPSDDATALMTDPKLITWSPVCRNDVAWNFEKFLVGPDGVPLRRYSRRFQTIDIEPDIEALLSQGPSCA
How it was run: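 Recombinant GPX1 (10 nM final) was preincubated with compound for 30 min at room temperature, then reacted with 1 mM GSH, 0.5 mM CHP, 0.5 mM NADPH and 100 nM glutathione reductase; NADPH fluorescence (340/450 nm) was read at 0 and 15 min.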

[3] = target: Phospholipid hydroperoxide glutathione peroxidase GPX4 (Homo sapiens) (UniProt P36969); assay: Primary qHTS Assay for Inhibitors of Recombinant Selenoprotein Glutathione Peroxidase 4 (GPX4) (AID 1845192); note: nearly all actives have a fitted effect of over 65% in size
Phospholipid hydroperoxide glutathione peroxidase GPX4 (Homo sapiens), sequence (P36969 whole entry, looked up): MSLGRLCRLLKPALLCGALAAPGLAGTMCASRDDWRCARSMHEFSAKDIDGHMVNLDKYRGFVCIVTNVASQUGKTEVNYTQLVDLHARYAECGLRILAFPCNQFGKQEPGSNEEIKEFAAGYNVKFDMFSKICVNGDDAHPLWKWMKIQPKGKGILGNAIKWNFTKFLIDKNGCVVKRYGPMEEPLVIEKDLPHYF
How it was run: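 GR-coupled readout: 100 nM GR, 1 mM GSH, 0.5 mM NADPH; NADPH fluorescence (ex 340/em 450 nm) read at t=0 and after 15 min RT. GPX4 200 nM, preincubated 30 min with compound; substrate 0.5 mM CHP.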

[4] = target: Luciferin 4-monooxygenase (Photinus pyralis) (UniProt P08659); assay: Primary firefly luciferase (FLuc) qHTS assay for identification of artifact compounds. (AID 1845220); conditions: outcome: dose series up to 54.1 µM unless noted; note: nearly all actives have a fitted effect of over 60% in size
How it was run: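 qHTS, 15 min compound preincubation with substrate (10 uM luciferin, 10 uM ATP) at RT, then 10 nM FLuc; 5 min; luminescence; % inhibition vs no-enzyme/DMSO controls, 4-parameter Hill fit.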

[5] = test system: Nanoluciferase (engineered Oplophorus gracilirostris luciferase); assay: Primary Nanoluciferase (NLuc) qHTS assay for identification of artifact compounds. (AID 1845222); note: series mostly up to about 54 µM
How it was run: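 Luminescence read-out of secreted NLuc in S16 cell conditioned medium (1:55); compounds tested with 15 min RT preincubation, then Nano-Glo substrate 1:100, 5 min. % inhibition vs no-enzyme and DMSO controls, 4-parameter Hill fit.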

[6] = Primary fluorescence-based thiol-reactive (MSTI) qHTS assay for identification of artifact compounds. (AID 1845221);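 note: series mostly up to about 54 µM; thiol-reactive compounds lower the probe fluorescence signal; nearly all actives have a fitted effect of over 65% in size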
How it was run: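 Reactivity toward the thiol probe MSTI (4 uM) is scored by fluorescence at Ex/Em 525/598 nm after 1 h at room temperature. Acetyl-MSTI and MSTI define the activity scale.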

[7] = Primary redox qHTS assay for identification of artifact compounds. (AID 1845223)
How it was run: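 Amplex Red (25 uM) and HRP (250 mU/mL) in HBSS, with compounds for 15 min, then 250 uM DTT for 30 min, room temperature, dark. Fluorescence 525/598 nm read; normalized to DMSO and 10 uM DA3003; Hill fit.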

In the case of `CCN(CC)CCOC(=O)C1(C2CCCCC2)CCCCC1`, the outcome [1] is reported as “inactive”, the Potency [2] is reported as “inactive” and the Potency [3] is reported as “inactive”.

In the case of `CNC(=O)Oc1ccc2c(c1)[C@]1(C)CCN(C)[C@@H]1N2C`, the outcome [1] is reported as “inactive”, the Potency [2] is reported as “inactive” and the Potency [3] is reported as “inactive”. The outcome [4] was “inactive” and the outcome [5] was “inactive”.

With `CO/N=C(\C(=O)N[C@@H]1C(=O)N2C(C(=O)O)=C(CSc3nc(=O)c(O)nn3C)CS[C@H]12)c1csc(N)n1` the Potency [2] was 9.04 µM (active).

For `Cc1cc(N)c2ccccc2[n+]1CCCCCCCCCC[n+]1c(C)cc(N)c2ccccc21`, the outcome [1] was “inactive”, the Potency [2] was “inactive” and the Potency [3] was “inactive”. The outcome [4] was “inactive”, the Potency [6] was “inactive” and the outcome [5] was “inactive”. For the same compound, the outcome [7] was “inactive”.

In the case of `N[C@H]1C(O)O[C@H](CO)[C@@H](O)[C@@H]1O` (stereo partly specified), the Potency [2] is reported as “inactive”.

In the case of `O=C1NC(=O)[C@@]2(CCOc3ccc(F)cc32)N1`, the outcome [1] is reported as “inactive”, the Potency [2] is reported as “inactive” and the Potency [3] is reported as “inactive”.

In the case of `CCN(CC)CCCC(C)Nc1c2ccc(Cl)cc2nc2ccc(OC)cc12` (stereo unspecified), the outcome [1] is reported as “inactive”, the Potency [2] is reported as “inactive” and the Potency [3] is reported as “inactive”. For the same compound, the outcome [4] was “inactive [at 25.7 µM]”, the Potency [6] was “inactive” and the outcome [5] was “inactive”. The outcome [7] was “inactive”.

With `CC(C(O)c1ccc(O)cc1)N1CCC(Cc2ccccc2)CC1` (stereo unspecified) the outcome [1] was “inactive”, the Potency [2] was “inactive” and the outcome [4] was “inactive [at 25.7 µM]”. The Potency [6] was “inactive”, the outcome [5] was “inactive” and the outcome [7] was “inactive”.

For `CC(C)(C)c1onc(OCP(=O)(O)O)c1CC(N)C(=O)O` (stereo unspecified), the Potency [2] was “inactive”.

With `CC[C@H]1CN2CCc3cc(OC)c(OC)cc3[C@@H]2C[C@@H]1C[C@H]1NCCc2cc(OC)c(OC)cc21` the outcome [1] was “inactive”, the Potency [2] was “inactive” and the Potency [3] was “inactive”.

With `O=c1[nH]c(=O)c2[nH]c(=O)[nH]c2[nH]1` the activity, negative = inhibition [2] was -12.4% [at 9.52 µM].

In the case of `CN1CCC[C@@H]1Cc1c[nH]c2ccc(CCS(=O)(=O)c3ccccc3)cc12`, the outcome [1] is reported as “inactive”, the Potency [2] is reported as “inactive” and the Potency [3] is reported as “inactive”. For the same compound, the outcome [4] was “inactive”, the Potency [6] was “inactive” and the outcome [5] was “inactive”. The outcome [7] was “inactive”.

With `OC[C@H]1O[C@@H](O[C@@H]2[C@@H](CO)O[C@](O)(CO)[C@H]2O)[C@H](O)[C@@H](O)[C@H]1O` the Potency [2] was “inactive”.

In the case of `CN(C)CCC=C1c2ccccc2CCc2ccccc21`, the outcome [1] is reported as “inactive”, the Potency [2] is reported as “inactive” and the Potency [3] is reported as “inactive”.

With `CC(C)(C(=O)O)c1ccc(C(O)CCCN2CCC(C(O)(c3ccccc3)c3ccccc3)CC2)cc1` (stereo unspecified) the outcome [1] was “inactive”, the Potency [2] was “inactive” and the Potency [3] was “inactive”. For the same compound, the outcome [4] was “inactive”, the Potency [6] was “inactive” and the outcome [5] was “inactive”. The outcome [7] was “inactive”.

For `CCN(CC)CCNC(C(=O)OCCC(C)C)c1ccccc1` (stereo unspecified), the Potency [2] was “inactive”.

With `COc1ccccc1O` the Potency [2] was “inactive”.

In the case of `CC[C@@]1(c2ccccc2)NC(=O)N(C)C1=O`, the Potency [2] is reported as “inactive”.

For `CN1[C@@H]2CC[C@H]1CC(OC(=O)C(O)c1ccccc1)C2` (stereo partly specified), the Potency [2] was “inactive”.

With `CC1(C)[C@@H]2CC[C@@]1(C)C(=O)C2` the Potency [2] was “inactive”.

In the case of `O=C(O)COc1nn(Cc2ccccc2)c2ccccc12`, the Potency [2] is reported as “inactive”.

In the case of `NS(=O)(=O)c1cc2c(cc1Cl)NC(CSCc1ccccc1)=NS2(=O)=O`, the Potency [2] is reported as “inactive”.

In the case of `C[C@H]1O[C@@H](n2cc(F)c(=O)[nH]c2=O)[C@H](O)[C@@H]1O`, the outcome [1] is reported as “inactive”, the Potency [2] is reported as “inactive” and the Potency [3] is reported as “inactive”.

With `CCCCC(CC)COC(=O)c1ccccc1O` (stereo unspecified) the Potency [2] was “inactive”.

For `CCN(CC)CCNC(=O)c1cc(Cl)c(N)cc1OC`, the outcome [1] was “inactive”, the Potency [2] was “inactive” and the Potency [3] was “inactive”. The outcome [4] was “inactive”, the Potency [6] was “inactive” and the outcome [5] was “inactive”. The outcome [7] was “inactive”.

With `NC1[C@H]2CN(c3nc4c(cc3F)c(=O)c(C(=O)O)cn4-c3ccc(F)cc3F)C[C@@H]12` (stereo partly specified) the outcome [1] was “inactive”, the Potency [2] was “inactive” and the Potency [3] was “inactive”.

With `O=c1cc[nH]c(=O)[nH]1` the Potency [2] was “inactive”.

For `Cc1ncc(COP(=O)(O)O)c(C=O)c1O`, the Potency [2] was “inactive”.

With `CSc1ccc2c(c1)C(N1CCN(C)CC1)Cc1ccccc1S2` (stereo unspecified) the outcome [1] was “inactive”, the Potency [2] was “inactive” and the Potency [3] was “inactive”.

In the case of `C#CCN(C)Cc1ccccc1`, the outcome [1] is reported as “inactive”, the Potency [2] is reported as “inactive” and the Potency [3] is reported as “inactive”.

In the case of `C[C@H](NC(CCc1ccccc1)C(=O)O)C(=O)N1CCC[C@H]1C(=O)O` (stereo partly specified), the outcome [1] is reported as “inactive”, the Potency [2] is reported as “inactive” and the Potency [3] is reported as “inactive”.

For `CC(C)c1c(C(=O)Nc2ccccc2)c(-c2ccccc2)c(-c2ccc(F)cc2)n1CC[C@@H](O)C[C@@H](O)CC(=O)O`, the outcome [1] was “inactive”, the Potency [2] was “inactive” and the outcome [4] was “inactive [at 25.7 µM]”. For the same compound, the Potency [6] was “inactive” and the outcome [5] was “inactive”.

In the case of `CC(=O)O[C@@]12CO[C@@H]1C[C@H](O)[C@@]1(C)C(=O)[C@H](O)C3=C(C)[C@@H](OC(=O)[C@H](O)[C@@H](NC(=O)OC(C)(C)C)c4ccccc4)C[C@@](O)([C@@H](OC(=O)c4ccccc4)[C@H]21)C3(C)C`, the Potency [2] is reported as “inactive”.

With `CC(COc1ccccc1)NC(C)C(O)c1ccc(O)cc1` (stereo unspecified) the Potency [2] was “inactive”.

Compound `N[C@@H](CSSC[C@H](N)C(=O)O)C(=O)O` has an activity, negative = inhibition [2] of -7.33% [at 0.4 µM].

In the case of `CCCCN(CCCC)CCCOC(=O)c1ccc(N)cc1`, the Potency [2] is reported as “inactive”.

For `CCC(=O)c1ccc(O)cc1`, the Potency [2] was “inactive”.

For `CCCCc1ncc(/C=C(\Cc2cccs2)C(=O)O)n1Cc1ccc(C(=O)O)cc1`, the outcome [1] was “inactive”, the Potency [2] was “inactive” and the outcome [4] was “inactive”. The Potency [6] was “inactive”, the outcome [5] was “inactive” and the outcome [7] was “inactive”.

For `COc1ccc(Cl)cc1C(=O)NCCc1ccc(S(=O)(=O)NC(=O)NC2CCCCC2)cc1`, the outcome [1] was “inactive”, the Potency [2] was “inactive” and the Potency [3] was “inactive”. The outcome [4] was “inactive” and the Potency [6] was “inactive”.

With `O=Cc1ccccc1C=O` the Potency [2] was “inactive”.

For `O=C(O)c1ccccn1`, the Potency [2] was “inactive” and the Potency [3] was “inactive”.

In the case of `Oc1cn2c(n1)Nc1ccc(Cl)c(Cl)c1C2`, the Potency [2] is reported as “inactive” and the Potency [3] is reported as “inactive”.

In the case of `CC(=O)Oc1c(C)c(C)c2c(c1C)CC[C@@](C)(CCC[C@H](C)CCC[C@H](C)CCCC(C)C)O2`, the Potency [2] is reported as “inactive” and the Potency [3] is reported as “inactive”.
